Screening data as filed in PubChem.
In the library only some 3.2% were active in any assay of this set; here they are far more common.
Rce1 inh – yeast Ras-converting enzyme inhibition | Q03530 | yeast membranes, quenched prenylated peptide cleavage fluorescence | calls only | actives 0.27% (n = 290,000) | AID 2563;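 active means fall in fluorescence gain of 50% or more versus controls, with final raw signal at or below 3038400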
CHT inh – human CHT choline transport inhibition | B-score at 10 µM | CHT-expressing cells, membrane potential dye, choline response; hits give low values | actives 0.86% (n = 310,000) | Q9GZV3;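 active means B-score over 3 SD under the library average, and starting fluorescence ratio not unusually high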;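 further: choline stimulus applied at its EC90 after an EC20 pre-addition; B-score computed on integrated fluorescence ratio after choline addition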
ANO1 block – inhibitors of mouse TMEM16A calcium-activated chloride channel; Q8BHY3; HEK293 TMEM16A/YFP iodide influx fluorescence, ionomycin; normalized B-score (activity score, 25-100; higher = stronger inhibition) at 10 µM; actives 1.2% (n = 310,000);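 active means ratio plate-corrected score three or more library SD toward inhibition, starting fluorescence score within five deviations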;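 further: score derived from kinetic fluorescence span divided by baseline fluorescence per well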
CHT PAM – human CHT allosteric activation | CHT-expressing cells, membrane potential dye, choline EC20; hits give high values; LV-AA mutant CHT in HEK293 cells | actives 0.49% (n = 310,000) | Q9GZV3 | B-score at 10 µM;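 active means initial fluorescence not abnormally high and integrated response B-score, plate-corrected, over 3 SD above library mean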
ANO1 activ – activates or potentiates the mouse TMEM16A chloride channel; Q8BHY3; HEK293 TMEM16A/YFP-H148Q/I152L, iodide quench fluorescence; hits give low values; B-score at 10 µM; actives 0.3% (n = 340,000); AID 623877;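 active means fluorescence-ratio B-score plate-corrected deviation score at least 3 library SD below zero, with starting fluorescence score within 5 deviations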;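 further: channel opened by trigger with iodide after compound preincubation; score built on the fluorescence ratio of max minus min over baseline; more negative score means more quench and so TMEM16A activation or potentiation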
Kir21 block – Kir2.1 (mouse) channel inhibition. P35561. HEK293-Kir2.1, FluxOR thallium flux fluorescence; hits give low values. B-score at 10 µM. actives 0.85% (n = 310,000). AID 1672;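 active means fluorescence ratio B-score at or below minus 3 SD of library scores, with starting-brightness B-score within 2 SD, cut at about -4.2 in these data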;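 further: channel flux triggered by added potassium and thallium sulfate stimulus; B-score of peak minus minimum fluorescence over baseline after thallium stimulus; more negative B-score means stronger Kir2.1 block with less thallium influx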
Large screens that a line does not name were inactive.

O=C1C=C(/C=C/C2C=CC=CC2)C[C@@H](c2ccc(Cl)cc2)C1 (stereo partly drawn)	ANO1 activ -9.8 (no result: Rce1 inh, CHT inh, ANO1 block, CHT PAM, Kir21 block)
CCCN1CCc2nc(SCC(=O)Nc3ccc(C)c(Cl)c3)[nH]c(=O)c2C1	none
COc1ccc2ccccc2c1CNC(C)CCc1ccccc1 (stereo not drawn)	Kir21 block -7.7
CCC(=O)NCCCNc1nc2c(C)cccc2cc1C#N	none (no result: Rce1 inh)
CC(NCC(=O)Nc1cc(S(=O)(=O)N2CCCCCC2)ccc1Cl)c1ccccc1 (stereo not drawn)	ANO1 block 100
CCCCCCCCCCCCCCCC[N+](C)(C)CC	Kir21 block -6.8
NS(=O)(=O)c1ccc(NC(=O)COC(=O)c2ncc(Cl)c(Cl)c2Cl)cc1	ANO1 activ -5 (no result: Rce1 inh, CHT inh, ANO1 block, CHT PAM, Kir21 block)
COc1ccc(-c2csc(NC(=O)c3ccccc3F)n2)cc1	none
OCCCNc1ncnc2sc(-c3ccccc3)cc12	Rce1 inh active
COc1ccc(C(=O)N2CCN(c3ncccn3)CC2)cc1[N+](=O)[O-]	none
COC(=O)c1cc(C(C)=O)c(C)[nH]c1=O	none
c1ccc2c(c1)ncn2CCCCOc1ccc2c(c1)CCC2	none
Cc1noc(C)c1CN(C(=S)NC(C)C)c1ccccc1	Kir21 block -6.5
CCCC[C@@H]1CNCCN1CC1(c2ccccc2)CC1	none
O=C(Nc1ncc([N+](=O)[O-])s1)c1cccc([N+](=O)[O-])c1	ANO1 block 100, ANO1 activ -4.6
N#CCCn1nc(-c2ccc(Br)cc2)cc1Nc1ccccc1NC(=O)C(F)(F)F	ANO1 block 100
O=Cc1coc2c(ccc3ccccc32)c1=O	CHT inh -6.5 (no result: ANO1 activ)
O=C1CNC(=S)N1CCc1ccccc1Cl	CHT inh -5.1
Cc1cc(C(=O)NC2CCCc3c2cnn3-c2ccc(C(C)(C)C)cc2)nn1C (stereo not drawn)	ANO1 block 25 (no result: Rce1 inh)
Cc1ccc(CNc2ccc3c(c2)ncn3C(C)C)cc1	ANO1 activ -13
CCOc1ccc(NC(=O)CN(C)C(=O)c2cc(-c3ccncc3)nc3ccccc23)cc1OCC	none
CCOc1ncccc1C(=O)OCC(=O)Nc1ccc2c(c1)OCCO2	none (no result: Rce1 inh, CHT inh, ANO1 block, CHT PAM, Kir21 block)
O=S(=O)(c1ccc(Cl)cc1)N1CCC(O)(CN2CCN(Cc3ccccc3)CC2)CC1	Kir21 block -5.4
Cc1oc(-c2ccc(Cl)cc2)nc1CN1CCC(C(=O)NCCCN2CCOCC2)CC1	Kir21 block -4.6
Cc1ccc(NC(=O)c2cc(S(=O)(=O)N3CCOCC3)ccc2Cl)cc1S(=O)(=O)N1CCOCC1	none (no result: Rce1 inh, CHT inh, ANO1 block, CHT PAM, Kir21 block)
COc1ccc(C(=O)N/N=C/c2sc(N3CCOCC3)nc2-c2ccccc2)cc1OC	none
Cc1ccc(S(=O)(=O)N(C)C)cc1NC(=O)CCNC(=O)c1ccccc1Cl	none
Nc1nc2cc(Cl)c(Br)cc2o1	none (no result: Rce1 inh, CHT inh, ANO1 block, CHT PAM, Kir21 block)
COc1ccc(-c2csc(NC(=O)c3ccc(OCC(=O)N4CCOCC4)c(OC)c3)n2)cc1	ANO1 block 100
CCOC(=O)N(Cc1ccccc1)Cc1ccc(C(=O)N[C@@H](Cc2ccccc2)C(=O)O)cc1	none
CC(=O)Nc1ccc(NC(=O)c2ccccc2Sc2ccc([N+](=O)[O-])cc2Cl)cc1	none
COc1ccc(CCC(=O)N2CCc3ccccc32)cc1	none
O=C(Nc1cc(S(=O)(=O)N2CCCCC2)ccc1Cl)c1ccccc1NS(=O)(=O)c1ccc(F)cc1	Rce1 inh active, ANO1 block 25
CCCCc1ccc(C2C(C#N)=C(N)SC(N)=C2C#N)s1	ANO1 block 100 (no result: Rce1 inh, ANO1 activ, Kir21 block)
CC(C)(C)c1ccccc1OCC(=O)Nc1ccccc1C(=O)NCc1cccnc1	Kir21 block -6 (no result: Rce1 inh)
COc1nnc(-c2ccc(N3CCOCC3)c(NC(=O)c3ccc(C)cc3)c2)c2ccccc12	none
Cc1ccc(S(=O)(=O)C2(C(=O)N3CCCC(C)C3)CC2)cc1 (stereo not drawn)	ANO1 block 25
